The record followed here is PubChem BioAssay (Tox21).

The nature of test [1]: qHTS assay to identify small molecule antagonists of the glucocorticoid receptor (GR) signaling pathway - cell viability counter screen (AID 720693). Also: nearly all actives have a fitted effect of over 55% in size. To be noted: GR-bla HeLa viability, CellTiter-Glo luminescence, 18 h, with 5 nM dexamethasone present; series mostly up to 58.5 µM. In general terms: In qHTS, concentration-response curves come from the screen itself.
The nature of test [2]: qHTS assay for identifying genotoxic compounds that show differential cytotoxicity against isogenic chicken DT40 cell lines with known DNA damage response pathways - wild type cell line (AID 743012). Also: nearly all actives have a fitted effect of over 60% in size. Also: potency is read from the fitted curve at half-maximal effect. Conditions: DT40 wild type chicken cells viability, CellTiter-Glo, 40 h; series mostly up to 68.4 µM. In outline:
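Parental DNA repair-proficient DT40 cells, 300 per well, were pre-incubated ~0.5 h at 37 C/5% CO2, pin-dosed with compounds in DMSO, then incubated 40 h. Viability was read as CellTiter-Glo luminescence after 30 min at room temperature.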

Test [3] is described as follows: qHTS assay for identifying genotoxic compounds that show differential cytotoxicity against isogenic chicken DT40 cell lines with known DNA damage response pathways - Rev3 mutant cell line (AID 743014). Also: nearly all actives have a fitted effect of over 55% in size. Also: potency is read from the fitted curve at half-maximal effect. Conditions: chicken DT40 Rev3-/- viability, CellTiter-Glo, 40 h; series mostly up to 68.4 µM.
A short description of test [4]: qHTS assay for identifying genotoxic compounds that show differential cytotoxicity against isogenic chicken DT40 cell lines with known DNA damage response pathways - Rad54/Ku70 mutant cell line (AID 743015). Also: nearly all actives have a fitted effect of over 60% in size. Also: potency is read from the fitted curve at half-maximal effect. Conditions: DT40 Rad54/Ku70 mutant viability, CellTiter-Glo, 40 h; series mostly up to 66.8 µM.
Test [5] in a line: qHTS assay to identify small molecule antagonists of the androgen receptor (AR) signaling pathway using the MDA cell line - cell viability counter screen (AID 743041; also: nearly all actives have a fitted effect of over 45% in size). To be noted: MDA-kb2 viability, CellTiter-Fluor, 16 h, cells co-treated with R1881 androgen agonist; series mostly up to 70.3 µM. The essentials:
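MDA-kb2 AR-luc cells (MMTV-luciferase, AR/GR responsive) treated with compounds plus R1881 agonist for 16 h at 37C. CellTiter-Fluor added at 15.5 h; fluorescence read after 30 min in the same wells.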

The nature of test [6]: qHTS assay to identify small molecule antagonists of the androgen receptor (AR) signaling pathway - cell viability counter screen (AID 743033; also: nearly all actives have a fitted effect of over 45% in size). Conditions: AR-bla HEK293 viability, CellTiter-Glo luminescence, 16 h; series mostly up to 58.5 µM.
Test [7] deals with Androgen receptor (Homo sapiens) (UniProt P10275). Briefly: qHTS assay to identify small molecule antagonists of the androgen receptor (AR) signaling pathway (AID 743035; active = well fitted inhibition curve with a large enough effect in the signal ratio in the repeat runs, not every such curve was filed as active; the % refers to the signal ratio). Conditions: HEK293 AR-UAS-bla, R1881-stimulated, beta-lactamase FRET, 16 h; series mostly up to 58.5 µM. The essentials:
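HEK293 cells stably carrying a UAS-driven beta-lactamase reporter (AR-UAS-bla GripTite) were plated for 4 h at 37C, then given compound and the agonist R1881 and incubated 16 h. Reporter activity was read by LiveBLAzer B/G FRET fluorescence after 2 h at room temperature.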

For test [8] the target is unchanged. The test is described as follows: qHTS assay to identify small molecule agonists of the androgen receptor (AR) signaling pathway (AID 743036; active = well fitted activation curve with a large enough effect in the signal ratio in the repeat runs, with a control signal flat, not every such curve was filed as active; the % refers to the signal ratio). To be noted: HEK293 AR-UAS-bla GripTite, beta-lactamase FRET ratio, 16 h; series mostly up to 62.4 µM. The essentials: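 Quantitative HTS of the Tox21 10K library in HEK293 cells bearing a stably integrated UAS-controlled beta-lactamase reporter. Compound exposure lasted 16 h at 37C. Reporter activity was detected by FRET substrate fluorescence after 2 h at room temperature.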

Test [9] shares this target. Briefly: qHTS assay to identify small molecule agonists of the androgen receptor (AR) signaling pathway using the MDA cell line (AID 743040; also: nearly all actives have a fitted effect of over 20% in size). Conditions: MDA-kb2 AR-luc cells, MMTV luciferase, 16 h; series mostly up to 70.3 µM. In outline: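 MDA-kb2 breast carcinoma cells carrying MMTV-luciferase (responsive to AR and GR), plated 5 h then treated 16 h with compounds at 37C, 0% CO2. Read-out was ONE-Glo luminescence after 30 min at room temperature.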

For test [10] the target is unchanged. The test is described as follows: qHTS assay to identify small molecule antagonists of the androgen receptor (AR) signaling pathway using the MDA cell line (AID 743042; also: nearly all actives have a fitted effect of over 55% in size). To be noted: MDA-kb2 AR-luc, MMTV luciferase, R1881 antagonist, 16 h; series mostly up to 70.3 µM. In outline: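 MDA-kb2 breast carcinoma cells carrying MMTV-luciferase (AR/GR responsive) were co-treated with compounds and the agonist R1881 for 16 h at 37C. Inhibition read as ONE-Glo luminescence; CellTiter-Fluor fluorescence measured in parallel for cytotoxicity.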

Inconclusive results are not listed. The source made the active and inactive calls. Unless noted, calls follow the shape of the dose curve; as a rule, active = well fitted curve in the direction sought with a large enough effect in the repeat runs; inconclusive = weak or mixed curves; inactive = no such curve, though single readings can be large; an effect the other way counts as inactive or inconclusive.

Chain of Androgen receptor (Homo sapiens) (P10275 whole entry, looked up): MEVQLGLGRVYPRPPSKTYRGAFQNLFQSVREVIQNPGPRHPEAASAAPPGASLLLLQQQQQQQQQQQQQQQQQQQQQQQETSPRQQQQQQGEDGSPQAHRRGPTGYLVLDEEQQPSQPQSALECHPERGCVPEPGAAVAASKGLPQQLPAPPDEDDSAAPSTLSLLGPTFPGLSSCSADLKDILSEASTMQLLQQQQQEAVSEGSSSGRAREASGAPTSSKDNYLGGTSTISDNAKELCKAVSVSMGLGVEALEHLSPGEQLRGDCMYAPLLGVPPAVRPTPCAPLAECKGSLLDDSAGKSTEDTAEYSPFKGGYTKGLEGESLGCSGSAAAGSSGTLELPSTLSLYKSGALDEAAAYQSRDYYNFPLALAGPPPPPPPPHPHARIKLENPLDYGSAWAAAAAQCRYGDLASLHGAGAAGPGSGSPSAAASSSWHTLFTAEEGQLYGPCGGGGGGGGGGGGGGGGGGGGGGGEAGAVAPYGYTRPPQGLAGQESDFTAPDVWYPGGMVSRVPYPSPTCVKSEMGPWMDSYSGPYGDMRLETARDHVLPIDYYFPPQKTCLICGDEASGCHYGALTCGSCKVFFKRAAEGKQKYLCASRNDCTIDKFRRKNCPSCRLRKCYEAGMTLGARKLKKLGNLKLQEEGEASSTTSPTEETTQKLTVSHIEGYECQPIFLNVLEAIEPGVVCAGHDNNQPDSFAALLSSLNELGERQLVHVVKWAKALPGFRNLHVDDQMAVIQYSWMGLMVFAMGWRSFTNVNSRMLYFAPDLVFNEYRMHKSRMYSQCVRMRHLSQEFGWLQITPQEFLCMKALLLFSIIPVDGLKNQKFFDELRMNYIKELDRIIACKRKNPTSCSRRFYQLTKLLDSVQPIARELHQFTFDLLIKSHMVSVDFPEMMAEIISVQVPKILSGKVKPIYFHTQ

Regarding `CN1CCN(C(c2ccccc2)c2ccc(Cl)cc2)CC1` (centres undefined), the Potency entry in [1] and in test [5] was “inactive” in each case. Further, the values for the Potency in [2], in [3] and in test [4] were 9.02 µM (active), 10.1 µM (active) and 11.4 µM (active), respectively.
Turning to `CNC(C)CCC=C(C)C` (centres undefined), the Potency entry in test [1], in test [6] and in [5] was “inactive” in each case. Besides, the Potency in test [2] is 23.7 µM (active); in test [3] it was 29.8 µM (active).
As to `CC(=O)Oc1cc(C)c(OC(C)=O)c2ccccc12`, the Potency entry in test [1] and in test [5] was “inactive” in each case. Moreover, the figures for the Potency in test [2], in test [3] and in [4] were 21.1 µM (active), 23.7 µM (active) and 23.7 µM (active), respectively.
As to `CN[C@@H]1[C@@H](O)[C@@H](O[C@@H]2[C@@H](O)[C@H](OC3OC(CN)=CCC3N)[C@@H](N)C[C@H]2N)OC[C@]1(C)O` (some centres undefined), the Potency entry in [1], in test [2], in test [3], in test [4] and in test [5] was “inactive” in each case.
With `FC(F)(F)C(F)(F)C(F)(F)C(F)(F)C(F)(F)C(F)(F)F`, the Potency result in test [1], in test [2], in [3], in test [4] and in test [5] was “inactive” each time.
Consider `COc1ccc2c(c1)N(C[C@H](C)CN(C)C)c1ccccc1S2`, for which the Potency result in test [1] and in test [5] was “inactive” throughout. Further, the Potency in test [2] and in [3] was 11.4 µM (active) throughout.
On to `CCN(CC)CCCC(C)Nc1cc(/C=C/c2ccccc2Cl)nc2cc(Cl)ccc12` (centres undefined), for which the Potency entry in test [1] and in [5] was “inactive” throughout. Also, the figures for the Potency in test [2], in test [3] and in test [4] were 26.6 µM (active), 29.8 µM (active) and 29.8 µM (active), respectively.
Regarding `OC[C@H]1OC([S-])[C@H](O)[C@@H](O)[C@@H]1O.[Au+]` (some centres undefined), the Potency entry in [1], in [3], in test [6] and in test [5] was “inactive” each time. In addition, the Potency in test [2] is 10.6 µM (active).
Turning to `CC(CN1c2ccccc2Sc2cccnc21)N(C)C` (centres undefined), the Potency result in test [1], in test [3], in test [6] and in test [5] was “inactive” each time. For the same molecule, the Potency in test [2] is 29.8 µM (active).
`CCCCC/C=C\CCC(=O)N[C@H]1[C@H](Oc2c3cc4cc2Oc2ccc(cc2Cl)[C@@H](O[C@@H]2O[C@H](CO)[C@@H](O)[C@H](O)[C@H]2NC(C)=O)[C@@H]2NC(=O)[C@H](NC(=O)[C@@H]4NC(=O)[C@H]4NC(=O)[C@@H](Cc5ccc(c(Cl)c5)O3)NC(=O)[C@H](N)c3ccc(O)c(c3)Oc3cc(O)cc4c3)c3ccc(O)c(c3)-c3c(O[C@H]4O[C@H](CO)[C@@H](O)[C@H](O)[C@@H]4O)cc(O)cc3[C@@H](C(=O)O)NC2=O)O[C@H](CO)[C@@H](O)[C@@H]1O`: the Potency result in test [1], in test [2], in test [4], in test [6] and in test [5] was “inactive” throughout.
Take `CC(=O)N[C@@H](C=O)[C@@H](O)[C@H](O)[C@H](O)CO`: the Potency result in test [1], in test [2], in test [4] and in test [5] was “inactive” throughout.
As for `CCOC(=O)Nc1ccc2c(c1)N(C(=O)CN(C)C)c1ccccc1CC2`, the Potency result in [1] and in [6] was “inactive” throughout. Moreover, the Potency in [2] was 61.1 µM (active).
With `CC(=O)O[C@H]1CC[C@@]2(C)C(=CC[C@@H]3[C@@H]2CC[C@]2(C)C(c4cccnc4)=CC[C@@H]32)C1`, the Potency result in [1], in [6], in test [7], in test [8], in [9] and in test [5] was “inactive” each time. The Potency entry in test [10] was “inactive”. Further, the Potency in [2] was 5.31 µM (active).
For the molecule `CCOC(=O)C1=C[C@@H](OC(CC)CC)[C@H](NC(C)=O)[C@@H](N)C1`, the Potency entry in [1], in test [2], in [4] and in [5] was “inactive” in each case.
Turning to `O=C1CCC(=O)N1CO`, the Potency entry in test [1], in [2], in [4] and in test [5] was “inactive” in each case.
Consider `CN=C(NC)NCc1ccccc1`, for which the Potency result in test [1], in test [2], in [4], in test [6] and in test [5] was “inactive” each time.
For the molecule `COC(=O)CCC[N+](C)(C)C`, the Potency entry in test [1], in [2], in test [4] and in test [5] was “inactive” each time.
In the case of `CC[C@H](C)[C@@H]1NC(=O)[C@H](Cc2ccc(O)cc2)NC(=O)[C@@H](N)CSSC[C@@H](C(=O)N2CCC[C@H]2C(=O)N[C@@H](CC(C)C)C(=O)NCC(N)=O)NC(=O)[C@H](CC(N)=O)NC(=O)[C@H](CCC(N)=O)NC1=O`, the Potency entry in test [1], in test [2], in test [4], in [6] and in [5] was “inactive” in each case.
For the molecule `O=S(=O)(O)CCCS(=O)(=O)O`, the Potency entry in test [1], in test [2], in [4] and in test [5] was “inactive” in each case.
On to `CS(=O)(=O)OCCCNCCCOS(C)(=O)=O`, for which the Potency result in test [1], in test [2], in [4], in [6] and in test [5] was “inactive” in each case.
Turning to `C[C@]12C=CC(=O)C=C1CC[C@@H]1[C@@H]2[C@@H](O)C[C@@]2(C)[C@H]1CC[C@]2(O)C(=O)COC(=O)CCC(=O)O`, the Potency entry in test [1], in test [2], in [4], in test [6] and in [5] was “inactive” each time.
Consider `C[C@H]1C[C@@H]2[C@H]([C@@H](O)C[C@@]3(C)[C@H]2CC[C@]3(O)C(=O)COC(=O)CCC(=O)O)[C@@]2(C)C=CC(=O)C=C12`, for which the Potency entry in test [1], in test [2], in test [4], in [6] and in [5] was “inactive” each time.
`CN1CCN(CCCN2c3ccccc3Sc3ccccc32)CC1`: the Potency entry in test [1] and in [5] was “inactive” each time. Moreover, the Potency is 9.44 µM (active) in test [2] and 13.3 µM (active) in test [4].
